# Sm TGR block: blocks Schistosoma mansoni thioredoxin glutathione reductase; Potency, µM (top dose mostly 114 µM), inactives show at the highest dose activity change, negative = inhibition, most hits filed as inhibitors; AID 485364; Q962Y6; purified TGR, DTNB reduction, TNB absorbance 405 nm; hit rate 3% among 360,000; also: potency is read from the fitted curve at half-maximal effect; % is scaled to controls: 0 for no effect and ±100 for the full control effect; nearly all actives have a fitted effect of over 60% in size
#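 First, TGR (20 nM dispensed) and NADPH were mixed with compound. Second, a 15 min room-temperature incubation followed. Third, further NADPH and then DTNB were added to start the reaction. Finally, TNB absorbance was monitored kinetically.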
# Pf growth 96h: P. falciparum growth inhibition at 96 hours; hit rate 6.9% among 320,000; Potency, µM (top dose mostly 28.7 µM), without a hit: at the highest dose activity change, negative = inhibition, hits mostly inhibitors; P. falciparum luciferase reporter growth, 96 h; also: potency is read from the fitted curve at half-maximal effect; % is scaled to controls: 0 for no effect and ±100 for the full control effect
#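 Plates of compound plus infected erythrocytes (2% hematocrit, 0.05% parasitemia final) incubate 96 hours, 37 C, 5% CO2. Detection reagent added; reduced luminescence from the parasites' luciferase reporter flags inhibition.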
# Pf growth 48h: inhibits P. falciparum growth in the first generation, 48 h; P. falciparum luciferase growth in erythrocytes, 48 h; Potency, µM (series often up to 28.7 µM), for the others: at the highest dose activity change, negative = inhibition, most hits filed as inhibitors; hit rate 5.9% among 310,000; AID 504832; also: potency is read from the fitted curve at half-maximal effect; % is scaled to controls: 0 for no effect and ±100 for the full control effect
#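 Read-out is firefly luciferase luminescence from an integrated reporter in P. falciparum, so falling signal marks reduced parasite growth. Infected erythrocytes were at 2% hematocrit and 0.1% parasitemia (final) in Albumax-supplemented RPMI 1640.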
# Cycloheximide cs: counter-screen for Shiga toxin inhibitors: cycloheximide protein synthesis inhibition; cell reporter, cycloheximide protein synthesis inhibition counterscreen; max response, %; hit rate 12% among 300,000; AID 2314; in the data active = max response mostly above about 13%, no sharp cut-off; inactive = mostly below about 14%; also: read at 38.3 µM for the half of the compounds with a filed dose; 0% is about no effect
# Shiga inhibitor: blocks Shiga toxin action in Vero cells; Vero cells, Shiga toxin protein synthesis inhibition reporter; inhibition, % at 38.7 µM; hit rate 9.2% among 290,000; in the data active = inhibition mostly above about 28%, no sharp cut-off; inactive = mostly below about 43%; also: 0% is about no effect
# NS1 inh: influenza NS1 inhibition; Potency, µM (titrated, usually from 46.1 µM), inactives show top-dose activity, positive = more growth; hit rate 0.4% among 270,000; AID 2326; calls by dose curve; also: potency is read from the fitted curve at half-maximal effect; actives are rising curves; nearly all actives have a fitted effect of over 50% in size
#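 In this qHTS, NS1 from influenza A is expressed in budding yeast, where it slows growth. Cells are switched from glucose to 2% galactose medium (pH 6.0, -URA), treated with compound, and growth recovery is read at OD600.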
# * marks the source's active call; other numbers are inactive results; i = inactive; u = inconclusive; x = no result shown; + = active, no number; [ ] = remark or other dose. A selection: hits, their analogues and other compounds. The true share with any hit is near 21%. Unless noted, calls follow the shape of the dose curve; as a rule, active = well fitted curve in the direction sought with a large enough effect; inconclusive = small, poorly fitted or top-dose-only effect, or another doubt; inactive = no such curve, though single readings can be large; an effect the other way counts as inactive or inconclusive.
SMILES,Sm TGR block,Pf growth 96h,Pf growth 48h,Cycloheximide cs,Shiga inhibitor,NS1 inh
COCCCn1c(SCC(=O)N2CCCC(C)C2)nnc1-c1ccco1 (stereo not given),u,0.59µM*,-5%,-2,-12,1%
COc1ccc(-c2noc(CCCC(=O)N3CCOCC3)n2)cc1,-1%,43%,-7%,11,13,x
Cc1ccc2c(C)c(C(=O)N3CCCCC3CO)oc2c1C (stereo not given),-7%,u,28%,21*,67*,-24%
COc1ccc([C@H]2[C@H](C(=O)C(C)(C)C)N3N=Cc4ccccc4C3[C@]23N=C(c2ccccc2)OC3=O)cc1OC (stereo not given in full),0%,u,u,12,-8,27%
Cc1ccc(S(=O)(=O)c2nc(S(C)(=O)=O)sc2N2CCC(O)CC2)cc1,-26%,9.3µM*,8%,6,-4,-4%
COc1ccc(CC(=O)N(Cc2ccccc2)c2cccc(C)c2)cc1OC,5%,10µM*,u,-1,-12,-11%
O=C(Nn1cnnc1)c1cc(-c2cccc(Br)c2)nc2ccccc12,12%,101%,87%,10,17,11%
CC(C)c1ccc(Nc2ccc(C(=O)O)cc2[N+](=O)[O-])cc1,-6%,1%,-10%,19*,43,-89%
COc1nnc(-c2ccc(N3CCOCC3)c(NC(=O)c3ccco3)c2)c2ccccc12,u,13%,7.4µM*,-2,-6,-59%
CC(C)CCOc1ccc(C(=O)NCCC(=O)N2CCOCC2)cc1,-10%,u,41%,18*,41*,4%
COc1cc(-c2nc(Cc3c(F)cccc3Cl)no2)cc(OC)c1OC,2%,u,12µM*,2,-14,u
O=C(c1ccco1)N1CCN(c2ncnc3sc4c(c23)CCC4)CC1,11µM*,146%,u,-5,23,-13%
CN(CCCC(=O)Nc1ccc(OC(F)F)cc1)S(=O)(=O)c1ccc(F)cc1,8%,u,u,4,-6,-17%
Cc1cc(C(=O)OCC(=O)N2CC(C)OC(C)C2)c(C)n1-c1ccccc1 (stereo not given),-1%,u,u,x,x,x
CC(C)Cn1c(SCC(=O)N2CC(=O)Nc3ccccc32)nc2ccccc21,1%,u,u,-4,-11,-16%
CC(C)OCCCNc1ncnc2c1nc1n2CCCC1,3%,33%,20%,18*,29,2%
COc1ccc(/C(C)=N/NC(=O)CNC(=O)c2cccs2)cc1OC,-8%,u,5%,15,56,x
COc1cc(SC)ccc1C(=O)Nc1ccc2c(c1)OCCO2,11%,0%,118%,34*,64,-124%
Cc1ccc(NCc2nc3ccccc3n2C)c(C)c1,3%,-26%,136%,23*,45*,-6%
COc1ccc(/C(=N/Nc2ncnc3ccccc23)C(=O)O)cc1,-13%,0%,u,47*,89*,-17%
CCC(C(=O)Nc1cc(-c2cn3cccnc3n2)ccc1C)c1ccccc1 (stereo not given),3%,x,x,x,x,x
Cc1ccc(N2CC(C(=O)N3CCC(C(=O)NCCCOC(C)C)CC3)CC2=O)cc1 (stereo not given),1%,u,13%,-2,-9,8%
O=C(NC1CCc2ccccc21)c1cc(COc2cncc(Cl)c2)on1 (stereo not given),-25%,7%,u,57*,67*,-35%
CCC(=O)N1CCc2cc(Br)cc(S(=O)(=O)Nc3ccccc3C(=O)OC)c21,-3%,x,x,x,x,x
c1cc(-n2nnc3cnccc32)ccn1,-3%,-9%,32%,-2,-9,-36%
SMILES,Sm TGR block,Pf growth 96h,Pf growth 48h,Cycloheximide cs,Shiga inhibitor,NS1 inh
COc1ccc(CS(=O)(=O)/C(Cl)=C(/Cl)C(=O)Nc2ccc(OC)nc2)cc1,10µM*,u,x,13,3,-201%
CCCN1Cc2cccc(C(=O)Nc3ccc(-c4nc5ccccc5[nH]4)cc3)c2C1=O,-24%,-13%,2.3µM*,18*,8,13%
O=C1CCCC2=C1C1O[C@](c3ccsc3)(Cc3c1ccc1ccccc31)O2,u,u,u,15*,i,-2%
CCN(CC)CCNC(=O)c1ccc(NC(=O)c2ccc(S(=O)(=O)N3CCCCCC3)cc2)cc1,-1%,u,1.7µM*,x,x,x
COC(=O)c1ccc(N=Cc2c(C(F)(F)F)[nH][nH]c2=O)cc1,-2%,44%,34%,-3,8,x
COC(=O)c1scc(C)c1NC(=O)c1ccc(Cl)cc1,-8%,42%,-6%,-4,2,-7%
CCn1cc(S(=O)(=O)c2ccc(OC)cc2)c(=O)c2cc(F)c(N3CCN(C)CC3)cc21,2%,8.3µM*,4%,-6,-10,6%
COc1ccccc1NC(=O)C(=O)/C=C(\O)c1ccccc1,-12%,78%,106%,48*,64*,-3%
CN(c1ccccc1C(=O)Nc1ccc2c(c1)OCO2)S(C)(=O)=O,-16%,65%,-18%,1,16,13%
Cc1nn(C)c(C)c1S(=O)(=O)N(CC(=O)Nc1ccc(F)cc1F)c1ccc(C(C)C)cc1,-16%,x,x,x,x,x
COC(=O)[C@@H]1CCCN1C(=O)CCc1nnc(C2CCCCC2)o1,-8%,17µM*,24%,14*,16*,3%
COc1ccc(OC)c(NC(=O)C(=O)NNC(=O)c2cccs2)c1,-6%,15%,18%,-7,-6,0%
COc1ccccc1C(=O)Nc1ccc2c(c1)C(=O)NC2=O,-1%,u,27%,28*,22*,1%
COc1cccc(NC(=O)CCC(=O)N2CC(C)Oc3ccc(C)cc32)c1 (stereo not given),-4%,u,24%,-1,1,-20%
O=C(NCCN1Cc2ccccc2C1=O)c1cccs1,-30%,u,15%,21*,47*,3%
O=C(C1CCN(S(=O)(=O)c2cccs2)CC1)N1CCN(c2ccccc2F)CC1,-5%,x,x,x,x,x
O=C(c1ccccc1)c1cc2c(cc1[N+](=O)[O-])OCCO2,-9%,-6%,-7%,12*,16,-1%
Cc1nn(C(=O)c2ccccc2)c(C)c1S(=O)(=O)N1CCCCCC1,-2%,x,x,x,x,x
C/C(N)=C(/C#N)C(=O)COC(=O)c1ccccc1O,1%,56%,38%,24*,+,7%
COc1ccc(CC(=O)NNC(=O)COc2ccc3ccccc3c2)cc1,-6%,1.7µM*,20%,-2,-10,-17%
Cc1cc(C(=O)COC(=O)Cc2ccc(Br)cc2)c(C)n1C,-8%,u,-1%,x,x,x
c1cc2cc(-c3c(-c4ccc5c(c4)OCO5)noc3-c3ccsc3)ccc2[nH]1,-17%,-98%,91%,39*,50*,8%
CCCN1Cc2cccc(C(=O)Nc3ccc4c(c3)OCCO4)c2C1=O,11%,-3%,x,19*,59,-94%
CC(C)CC(=O)Nc1ccc(OCC(=O)O)cc1,2%,x,0%,-5,-1,-3%
Cc1cc(C)n(CCc2nc(-c3ccc(C)o3)cs2)n1,7.9µM*,u,x,-1,56,-6%

# Source: PubChem BioAssay (National Center for Advancing Translational Sciences (NCATS))
